SARS PLP yeast: qHTS of Yeast-based Assay for SARS-CoV PLP | Potency, µM (top dose mostly 32.9 µM), hits mostly activators | S. cerevisiae expressing SARS-CoV PLpro, growth rescue | hit rate 0.19% among 330,000 | AID 485353, 2010; calls by dose curve; note: nearly all actives have a fitted effect of over 55% in size
MARV entry inh: qHTS for inhibitors of binding or entry into cells for Marburg Virus; Marburg virus pseudotyped entry inhibition, cell reporter; Potency, µM (doses to about 37.8 µM), hits mostly inhibitors; hit rate 1.8% among 300,000; calls by dose curve; tested in HEK293 cells
HCV inh: qHTS Assay for Inhibitors of Hepatitis C Virus (HCV) | Huh7.5.1 HCVcc-Cre infection, luciferase reporter, 44 h | Potency, µM (series often up to 41.8 µM), usual class: inhibitors | hit rate 3.4% among 340,000; active = well fitted inhibition curve with a large enough effect; inconclusive = small, poorly fitted or top-dose-only effect, or another doubt; inactive = no such curve, though single readings can be large or run the other way
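Infectious HCVcc-Cre (~0.5 moi) was added to cells just after compound, with cells seeded 4 h earlier at 1,000 per well. Luciferase activity after 44 h culture reported infection; substrate was incubated 15 min at room temperature before reading.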
FMDV antiviral: High Throughput Screening for Foot and Mouth Disease Virus Antivirals. FMDV antiviral cell-based qHTS. Potency, µM (series often up to 57.9 µM), usual class: inhibitors. hit rate 1.2% among 410,000. AID 1159524, 2015; calls by dose curve; tested in HEK293T cells; note: read-out not given here; nearly all actives have a fitted effect of over 45% in size
HCMV antiviral: qHTS Assay for inhibitors of the human cytomegalovirus (HCMV) | HFF cells, HCMV-luciferase reporter, 72 h; hits give low values | activity change, negative = inhibition, % at 57.5 µM | hit rate 4.5% among 410,000 | AID 1259415, 2018; in the data active = activity change below about -60%; inconclusive = no clear call, values can overlap the other calls; inactive = above about -39%
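HFF cells seeded 16 h at 37C, treated with compounds, infected with luciferase-reporter HCMV at MOI 1 PFU/cell; luciferase read at 72 h post infection, normalized to buffer-only and Salinomycin controls.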
Lassa entry inh: qHTS for Inhibitors of binding or entry into cells for Lassa Virus; Lassa virus pseudotype entry inhibition, cell reporter; Potency, µM (doses to about 37.9 µM), usual class: inhibitors; hit rate 1.2% among 300,000; AID 540256, 2011; calls by dose curve; tested in HEK293 cells; note: nearly all actives have a fitted effect of over 50% in size
Hits are given with their value; - = inactive; ? = inconclusive; . = not tested or not shown; ! = not active in a repeat; [ ] = dose if it differs, or a comment. An excerpt weighted towards active compounds, which were near 8% of everything screened.

SMILES	SARS PLP yeast	MARV entry inh	HCV inh	FMDV antiviral	HCMV antiviral	Lassa entry inh
Cc1ccc(CNC(=O)C(=O)NCCC2CCCCN2S(=O)(=O)c2cccs2)cc1 (centres undefined)	.	?	?	?	-	?
Cc1ccc(S(=O)(=O)Nc2ccccc2C(=O)OC(C)C(=O)Nc2ccc3ccccc3c2)cc1[N+](=O)[O-] (centres undefined)	-	?	-	-	?	-
O=c1c(NCc2cccs2)nccn1-c1ccc(F)cc1	.	.	.	-	-	-
CC(=CC[Si](C)(C)C)CCC=O	.	-	.	.	.	?
O=C(Cc1ccc(NC(=O)N2CCCCc3ccccc32)cc1)NCc1ccccc1Br	.	.	.	-	-	?
CC1CC(C)CN(S(=O)(=O)N2CCC(C(=O)NCCC3=CCCCC3)CC2)C1 (centres undefined)	-	-	-	-	-	-
C[C@H]1[C@@H](NS(=O)(=O)c2ccc(Br)cc2)CC[C@@]23CCCN2C(=O)CCC[C@@H]13	.	.	.	.	-	.
CN(C)CCN(C(=O)c1ccco1)c1nc2c(F)cc(F)cc2s1	.	.	.	-	-	-
CCCCCCCCCCCCCCCC[n+]1ccccc1	.	?	3.2µM	16µM!	-98	?
O=[N+]([O-])c1cc(Cl)c(O)c2ncccc12	-	?	-	-	-97.5	?
O=C(Nc1ccc2oc(=O)ccc2c1)c1ccc(-c2ccc(Cl)cc2)o1	-	?	-	-	-	-
CC(C)(C)c1ccc(/C=N/NC(=S)NC2CCCCC2)cc1	20µM	?	?	-	-	?
N=c1n(CCN2CCCCC2)c2ccccc2n1CC(=O)c1ccc(Cl)c(Cl)c1	-	8.91µM	?	?	-	-
COC(=O)C1=C(C(=O)OC)[C@@H]2Nc3ccccc3[C@@]23C[C@@H](C(=O)OC)N(C(=O)NC(C)(C)C)C3=N1	.	-	.	.	.	.
COc1ccccc1CN1CC(C(=O)NCCN(C)CCc2ccccc2)CCC1=O (centres undefined)	-	?	-	-	-	5.62µM
CCOC(=O)c1c(-c2ccc(C)o2)csc1NC(=O)CN1CCC(C(N)=O)CC1	-	-	4.47µM	?	-	-
COc1ccc(C(=O)Nc2ccccc2-c2nnn(CC(=O)Nc3ccc4c(c3)OCCO4)n2)cc1	-	-	-	-	-62.9	-
O=C(Cn1cnc2ccccc21)Nc1ccc2c(c1)OCCCO2	-	.	11.2µM	-	?	.
COC(=O)c1cn(C(=O)c2ccccc2Cl)c2ccccc12	-	?	?	-	-64	?
COc1ccc(N2CCN(C(=O)c3cn(C4CCCC4)c(=O)c4c3c3ccccc3n4C)CC2)cc1	-	8.91µM	?	-	-	?
Cc1noc(C)c1CC(=O)N1CCOc2c(cc(-c3nc4ccccc4s3)cc2OC2CCOC2)C1 (centres undefined)	.	.	.	-	.	.
Cc1cc(O)c(C(=O)/C=C/c2ccccc2O)c(=O)o1	-	.	-	?	-	.
Nc1nc(N)c2cc(Sc3ccc4ccccc4c3)ccc2n1	-	.	11µM	?	-84	.
O=C(Nc1ccc(Cl)cc1)Nc1cc([N+](=O)[O-])ccc1F	-	-	-	-	-78.8	-
COc1ccc(S(=O)(=O)N2CCN(C(=S)NCCc3ccccc3)CC2)cc1	-	?	.	-	-	-
SMILES	SARS PLP yeast	MARV entry inh	HCV inh	FMDV antiviral	HCMV antiviral	Lassa entry inh
COc1ccc(-c2sc3ccccc3c2/C=C/c2ccncc2)cc1	-	.	7.1µM	-	-	.
Cc1c(OCC(=O)NCC(O)c2ccccc2)ccc2c(-c3ccccc3)cc(=O)oc12 (centres undefined)	-	.	32µM	-	?	.
Nc1ncnc2c1ncn2CCc1ccccc1	-	?	-	-	?	-
Cc1cccc(NC(=O)NNC(=O)c2cc3ccccc3cc2O)c1C	-	-	-	-	-	-
COc1ccccc1CNC(=O)C(=O)NCCC1CCCCN1S(=O)(=O)c1ccc(C)cc1 (centres undefined)	-	?	?	-	-	?
CC1N(C)c2cc(NC(=O)c3ccco3)c(P(=O)(Nc3ccc([N+](=O)[O-])cc3)N3CCOCC3)cc2C1(C)C (centres undefined)	-	?	8.9µM	-	?	?
Cn1c(=O)oc2ccc(S(=O)(=O)Nc3ccc(Cl)cc3[N+](=O)[O-])cc21	.	.	.	.	-62	.
COc1ccc2c(c1)c(CC(=O)NCc1cc([N+](=O)[O-])ccc1O)c(C)n2C(=O)c1ccc(Cl)cc1	-	-	?	40µM	.	-
O=C(/C=C/c1cccs1)c1cc(F)ccc1OC(=O)N1CCOCC1	.	-	?	22.4µM	-	-
Cc1cccc(C(=O)Nc2ccc3ccccc3c2)c1	-	.	?	-	-101.7	.
COC(=O)[C@H](CO)N1C(=O)[C@@H]2[C@@H](C1=O)[C@H]1C=C[C@@H]2C1	.	.	.	.	.	-
Cc1cccc(CC2C(=O)Nc3ccccc32)c1 (centres undefined)	.	?	.	-	-70	-
O=C(CCN=C1NS(=O)(=O)c2ccccc21)N1CCc2ccccc2C1	-	-	-	-	-	-
COc1ccc(-c2nc3c(c4c2C[C@H](c2ccccc2)OC4)CN(S(=O)(=O)c2ccc(Cl)c4nonc24)CC3)c(C)c1	.	-	.	.	.	?
COc1ccc(-n2ccnc2SCC(=O)Nc2ccccc2)cc1	-	-	-	?	-	-
CCOc1ccccc1CNc1nc2nc(C)cc(C)n2n1	.	-	.	-	-	-
CC(CCN1CCc2nc(-c3ccccc3)c(-c3ccccc3)cc2C1)=NOC[C@@H](O)[C@H]1O[C@@H]2OC(C)(C)O[C@H]2[C@@H]1O	.	-	.	.	.	.
CCOc1cc(/C=N/NC(N)=O)cc(Br)c1OCc1ccccc1	-	.	?	?	-	.
C[N+](C)(C)CCOC(=O)CCC(=O)OCC[N+](C)(C)C	.	?	-	-	-77!	-
CCOC(=O)[C@]12CCCC=C1N(Cc1ccccc1)C(=O)[C@H](CC(=O)NCc1cccc(C(F)(F)F)c1)C2	.	.	.	-	-	.
COc1ccc2cc(CN(CC3CCCO3)C(=S)Nc3ccccc3)c(=O)[nH]c2c1 (centres undefined)	-	?	?	-	-73	?
CN(CC1CCOCC1)C(=O)CC1C(=O)NCCN1Cc1cccc(Oc2ccccc2)c1 (centres undefined)	-	.	-	-	-	.
COc1cccc(-n2cc(C(=O)NCCc3ccc(C)cc3)c3ccccc3c2=O)c1	.	.	.	-	-61	-
COc1cccc(OC)c1CN1CCC2(CCC(CNC(=O)c3ccccc3)O2)CC1 (centres undefined)	.	.	.	-	.	.
O=C(c1ccc(Cl)cc1)N(c1ccccn1)C1CCCCC1	-	-	-	-	-	-
CN(C)CCCN(C(=O)/C=C/c1cccs1)c1nc2ccc(F)cc2s1	-	8.9µM	-	-	?	-
CC(=O)c1c(C)[nH]c(C(=O)N2CCN(c3cc(Cl)ccc3C)CC2)c1C	-	7.3µM	?	?	-	6.5µM
O=C(c1ccc(CSc2nc3ccncc3[nH]2)cc1)N1CCN(c2cccc(Cl)c2)CC1	-	?	7.94µM	?	-89.6	25.9µM
CC(=O)c1ccc(N2CCN(C(=O)c3ccccc3SCC(=O)NCc3ccco3)CC2)c(F)c1	.	?	12.6µM	?	-	-

Source: PubChem (National Center for Advancing Translational Sciences (NCATS))
